Source: PubChem
Chronic BCR inh – qHTS Assay to Find Inhibitors of Chronic Active B-Cell Receptor Signaling | ABC-DLBCL IkBa-CBG/CBR reporter, luminescence ratio, 4 h | Potency, µM (doses to about 46.1 µM), for inactives: at the highest dose activity change, negative = inhibition, usual class: inhibitors | 340,000 tested, 0.05% active; active = well fitted inhibition curve with a large enough effect in the signal ratio, with a control signal flat, not every such curve was filed as active; inconclusive = small, poorly fitted or top-dose-only effect, or effect the other way, or a change in a side signal; the % refers to the signal ratio;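 note: potency is the fitted concentration of half-maximal effect; plate controls were basal doxycycline-induced cells for no effect and cells given 10 µM MG132 for full effect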
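TMD8 ABC-DLBCL cells carrying doxycycline-inducible green luciferase fused to IkappaBalpha plus unfused red luciferase were exposed to compounds (up to 46 uM) for 4 hrs at 37C. Activity came from the overlap-corrected green/red luminescence ratio.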
VP16 counter – VP16 counterscreen qHTS for inhibitors of ROR gamma transcriptional activity; Potency, µM (doses to about 53.6 µM), for inactives: top-dose activity, negative = inhibition, most hits filed as inhibitors; 310,000 tested, 3.5% active; Drosophila S2 Gal4-VP16 UAS-luciferase, luminescence, 20 h;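 note: Gal4-VP16 expression switched on by copper sulfate through the metallothionein promoter; potency is the fitted concentration of half-maximal effect; % is set by controls: 0 for no effect and ±100 for the full control effect; nearly all actives have a fitted effect of over 50% in size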
RORgamma inh – qHTS for inhibitors of ROR gamma transcriptional activity. Nuclear receptor ROR-gamma (Mus musculus), P51450. Drosophila S2 Gal4-RORgamma UAS-luciferase reporter, 20 h. Potency, µM (series often up to 53.6 µM), for the others: top-dose activity change, negative = inhibition, hits mostly inhibitors. 310,000 tested, 5.4% active. AID 2551, 2010; note: potency is the fitted concentration of half-maximal effect; % is set by controls: 0 for no effect and ±100 for the full control effect; nearly all actives have a fitted effect of over 60% in size
Target sequence (P51450 whole entry, looked up, the tested form may be a part): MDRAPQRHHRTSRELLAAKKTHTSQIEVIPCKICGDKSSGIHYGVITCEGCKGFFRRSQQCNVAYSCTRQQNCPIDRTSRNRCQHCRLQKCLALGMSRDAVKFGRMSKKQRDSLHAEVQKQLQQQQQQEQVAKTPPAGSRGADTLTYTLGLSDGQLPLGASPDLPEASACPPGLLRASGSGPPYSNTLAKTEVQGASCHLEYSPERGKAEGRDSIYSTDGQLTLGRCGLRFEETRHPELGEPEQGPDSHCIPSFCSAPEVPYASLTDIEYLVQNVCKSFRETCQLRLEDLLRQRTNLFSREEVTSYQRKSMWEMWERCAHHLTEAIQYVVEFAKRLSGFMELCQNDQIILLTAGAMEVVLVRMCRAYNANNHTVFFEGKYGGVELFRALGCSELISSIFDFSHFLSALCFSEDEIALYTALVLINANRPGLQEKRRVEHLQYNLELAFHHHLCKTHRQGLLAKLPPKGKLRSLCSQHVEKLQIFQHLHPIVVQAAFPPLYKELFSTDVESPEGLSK
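Drosophila S2 cells stably expressing Gal4-DBD/mouse RORγ fusion under metallothionein promoter plus UAS-luciferase; compound 1 h, then 700 uM CuSO4 induction for 20 h at ambient temperature; inhibition read as reduced luminescence.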
SW480 rerep – A quantitative high throughput screen for small molecules that induce DNA re-replication in SW480 colon adenocarcinoma cells. SW480 DNA re-replication, Hoechst DNA content imaging, 48 h. Potency, µM (titrated, usually from 46.1 µM), for the others: top-dose re-replication activation, usual class: activators. 340,000 tested, 1.8% active; note: potency is the fitted concentration of half-maximal effect; % of control where 0% means no effect; nearly all actives have a fitted effect of over 55% in size
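Per well, 250 cells were exposed to pinned compound for 48 hr. Nuclear DNA was visualised with Hoechst (40 min, 37 C) and total object intensity recorded by fluorescence scanning.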
MCF10A rerep – A quantitative high throughput screen for small molecules that induce DNA re-replication in MCF 10a normal breast cells | MCF 10A DNA re-replication, Hoechst nuclear intensity, 48 h | Potency, µM (top dose mostly 46.1 µM), inactives show at the highest dose activity, positive = re-replication, most hits filed as activators | 350,000 tested, 2.9% active | AID 624296, 2012; note: potency is the fitted concentration of half-maximal effect; % of control where 0% means no effect; nearly all actives have a fitted effect of over 50% in size
Giardia kill – Small Molecules that selectively kill Giardia lamblia: qHTS; Giardia lamblia trophozoite viability; activity change, % at 7.66 µM, hits read low; 340,000 tested, 0.15% active; in the data active = activity change below about -80%; inconclusive = between about -30% and that limit;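 note: parasites exposed to compound for two days anaerobically before the ATP read; % is set by controls: 0 for no effect and ±100 for the full control effect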
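Giardia lamblia trophozoites (100 cells/well) were incubated with compounds for 48 h at 37 deg C under anaerobic conditions. Viability was read as ATP content by one-step luminescence after 15-30 min at room temperature.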
* hit, by the source's call; u = inconclusive; x = no result shown; [ ] = remark or other dose. An excerpt weighted towards active compounds, which were near 8.3% of everything screened. Unless noted, calls come from the whole dose curve; as a rule, active = well fitted curve in the direction sought with a large enough effect; inconclusive = small, poorly fitted or top-dose-only effect, or another doubt; inactive = no such curve, though single readings can be large; an effect the other way counts as inactive or inconclusive.

SMILES | Chronic BCR inh | VP16 counter | RORgamma inh | SW480 rerep | MCF10A rerep | Giardia kill
O=C(COc1ccc(Br)cc1Cl)NC(=O)Nc1ccc2c(c1)OCCO2 | -4% | 8% | -9% | 5%[1.84 µM] | -21% | -20
CS(=O)(=O)Nc1cccc(-c2cncnc2-n2ccnc2)c1 | x | -7% | -12% | x | x | x
CCOc1ccccc1NC(=O)CSc1cn[nH]n1 | -11% | x | x | -59% | 16µM* | 6
CC(C)Cn1c(=O)c(-[n+]2ccccc2)c([O-])c2ccccc21 | 5% | -14% | 13% | -4% | -7% | -7
Cc1nnc(SCc2nc(N)nc(Nc3ccccc3)n2)s1 | -1% | -8% | u | -11% | -180%[0.0737 µM] | 1
CC(C)C(C)N(Cc1ccc(C(=O)O)cc1)C(=O)c1ccc2ccccc2n1 (stereo not drawn) | x | x | x | 2% | -3% | 11
Fc1cccc(-c2nnn3c2nc(Cl)c2ccccc23)c1 | u | -3% | 1% | 5.8µM* | 2.6µM* | 3
CCOc1cc(CNc2ccc3c(c2)OCCO3)cc(Br)c1OCC | u | u | u | 5.8µM* | 2.6µM* | 4
CC(=NC1CC1)c1c(-c2ccccc2)[nH]n(-c2nc3ccccc3s2)c1=O | u | u | 1.3µM* | u | -1% | 1
CCCCCn1c(=S)[nH]c2ncccc2c1=O | -2% | 2.8µM* | 1.1µM* | -1% | -1% | 13
Cc1cc(CNC(=O)Cn2nc(C)c([N+](=O)[O-])c2C)c2ccccc2n1 | u | -5% | -5% | 14% | 0% | 3
CC(C)(C)C1(O)CC(C(F)(F)F)=NN1C(=O)Cc1ccc([N+](=O)[O-])cc1 (stereo not drawn) | 1% | -8% | u | 13% | 18% | -18
COc1cccc(C(=O)NC(=S)Nc2ccc([N+](=O)[O-])cc2C)c1 | -2% | u | 7.1µM* | x | -2% | -9
Cc1ccc2c(C)c(C(=O)NCCN3CCCC(O)C3)oc2c1C (stereo not drawn) | -5% | -2% | 1% | 0% | -1% | -11
CC(=NNc1nc2ccccc2s1)c1ncccn1 | x | x | x | u | u | 10
